# Source: PubChem BioAssay
# Only some compounds are listed: those with a hit (about 6.6% of all), similar ones and a draw of the others.
# SW480 rerep: inducers of DNA re-replication in SW480 colon cancer cells; Potency, µM (highest dose often 46.1 µM), for inactives: at the top dose re-replication activation, most hits filed as activators; SW480 DNA re-replication, Hoechst DNA content imaging, 48 h; 340,000 compounds, 1.8% hits; AID 624297; note: % of control where 0% means no effect; nearly all actives have a fitted effect of over 55% in size
#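 Compounds, transferred as 23 nL by pin tool, were incubated with cells for 48 hr; DNA content per nucleus was then quantified by Hoechst staining and fluorescence plate imaging.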
# MCF10A rereplic: inducers of DNA re-replication in MCF 10A breast cells | 350,000 compounds, 2.9% hits | Potency, µM (titrated, usually from 46.1 µM), for inactives: at the highest dose activity, positive = re-replication, actives largely listed as activators | MCF 10A DNA re-replication, Hoechst nuclear intensity, 48 h; note: % of control where 0% means no effect; nearly all actives have a fitted effect of over 50% in size
# RGS4 inhibitor: inhibitors of human regulator of G protein signaling 4; P49798; Transcreener GDP fluorescence polarization, RGS4-accelerated GTP hydrolysis; Potency, µM (doses to about 114 µM), without a hit: top-dose activity change, negative = inhibition, actives largely listed as inhibitors; 390,000 compounds, 0.039% hits; note: % is set by controls: 0 for no effect and ±100 for the full control effect; nearly all actives have a fitted effect of over 75% in size
# Target sequence (P49798 whole entry, looked up): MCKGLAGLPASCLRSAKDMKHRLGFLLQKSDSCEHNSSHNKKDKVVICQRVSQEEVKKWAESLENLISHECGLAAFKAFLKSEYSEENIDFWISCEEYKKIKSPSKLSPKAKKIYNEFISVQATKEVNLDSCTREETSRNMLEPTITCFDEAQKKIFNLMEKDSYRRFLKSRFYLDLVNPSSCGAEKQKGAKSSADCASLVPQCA
#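 MLSMR compounds (23 nl, pin-transferred) preincubated 10 min at room temperature with a 500nM (2x) first reagent, then RGS4 at 900nM (2x) plus Transcreener GDP mix added; fluorescence polarization (620/688 nm) read before and after 90 min at 30 °C.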
# KB-3-1 cytotox: kills parental KB-3-1 adenocarcinoma cells; 400,000 compounds, 1.4% hits; Potency, µM (top dose mostly 46.1 µM), actives largely listed as cytotoxic; KB-3-1 viability, CellTiter-Glo ATP luminescence, 72 h; note: % is set by controls: 0 for no effect and ±100 for the full control effect; nearly all actives have a fitted effect of over 60% in size
#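 KB-3-1 parental drug-naive adenocarcinoma cells in DMEM/10% FBS, incubated 72 h at 37 C with pin-transferred compounds across a concentration series. Viability by CellTiter-Glo luminescence; concentration-response curves fitted after normalization.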
# KB-V1 MDR tox: kills drug-selected multidrug resistant KB-V1 cells; KB-V1 MDR cells viability, CellTiter-Glo, 72 h; Potency, µM (series often up to 46.1 µM), most hits filed as cytotoxic; 400,000 compounds, 3.4% hits; note: % is set by controls: 0 for no effect and ±100 for the full control effect; nearly all actives have a fitted effect of over 60% in size
#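 KB-V1 cells (P-gp-expressing MDR subline of KB-3-1) in phenol-red-free DMEM with 10% FBS were exposed to library compounds over a concentration series for 72 h at 37 degrees C. Viability read by CellTiter-Glo luminescence; concentration-effect curves fitted after normalization.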
# TSG101-PTAP inh: blocks PTAP/TSG101 interaction to inhibit HIV-1 budding. Q99816. Fluorescence polarization, FITC-PTAP peptide / Tsg101 binding. Potency, µM (highest dose often 115 µM), for inactives: at the top dose activity change, negative = inhibition, actives largely listed as inhibitors. 340,000 tested, under 10 active; active = well fitted inhibition curve with a large enough effect in the main read-out, with a control signal flat, not every such curve was filed as active; inconclusive = small, poorly fitted or top-dose-only effect, or effect the other way, or a change in a side signal; inactive = no such curve, though single readings can be large or run the other way; note: % of control where 0% means no effect
# Target sequence (Q99816 whole entry, looked up): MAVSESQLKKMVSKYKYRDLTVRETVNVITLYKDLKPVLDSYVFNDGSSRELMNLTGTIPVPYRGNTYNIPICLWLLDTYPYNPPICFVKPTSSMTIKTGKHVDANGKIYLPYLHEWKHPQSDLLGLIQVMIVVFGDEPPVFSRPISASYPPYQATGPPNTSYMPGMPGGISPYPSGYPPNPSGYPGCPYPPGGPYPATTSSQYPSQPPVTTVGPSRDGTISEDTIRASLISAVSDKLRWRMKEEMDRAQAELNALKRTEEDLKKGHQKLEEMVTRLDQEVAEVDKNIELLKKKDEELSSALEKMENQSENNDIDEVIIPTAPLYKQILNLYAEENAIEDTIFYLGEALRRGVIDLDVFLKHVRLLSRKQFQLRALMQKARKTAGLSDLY
#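 Tsg101 binding domain (10 uM final) was mixed with compound and a FITC-labeled PTAP peptide (50 nM final) in HEPES pH 7.5 buffer with NaCl, Tween 20, EDTA and TCEP; fluorescence polarization was read after 20 min at r.t.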
# Starred values were filed as active, the others as inactive; i = inactive; ? = inconclusive; nt = no result given; [ ] = remark or other dose. Unless noted, calls come from the whole dose curve; as a rule, active = well fitted curve in the direction sought with a large enough effect; inconclusive = small, poorly fitted or top-dose-only effect, or another doubt; inactive = no such curve, though single readings can be large; an effect the other way counts as inactive or inconclusive. Potency is the fitted concentration of half-maximal effect.
SMILES,SW480 rerep,MCF10A rereplic,RGS4 inhibitor,KB-3-1 cytotox,KB-V1 MDR tox,TSG101-PTAP inh
CC(C)CN(C[C@@H](O)[C@H](Cc1ccccc1)NC(=O)O[C@H]1CO[C@H]2OCC[C@H]21)S(=O)(=O)c1ccc(N)cc1,?,-2%,nt,nt,nt,nt
CCCC(=O)Nc1cc(-c2nc3cccnc3s2)ccc1C,nt,nt,-28%,i,i,nt
Cc1ccc(NC(=O)CCN2CCN(C/C=C/c3ccccc3)CC2)cc1C,7%,?,4%,i,3.3µM*,0%
CCOc1ccc(NC(=O)c2ccc(OCC3CCCO3)cc2)cc1S(=O)(=O)N(CC)CC (centres undefined),4%,3%,-24%,i,2.6µM*,-3%
COc1ccc2c(-c3ccccc3)cc(SCC(=O)NC(N)=O)nc2c1,-38%,5.8µM*,18%[56.9 µM],i,i,-3%
Cc1ccccc1CN(C)CCS(=O)(=O)c1cc(Cl)ccc1Cl,18µM*,9.2µM*,-15%,?,?,-1%
CCCCNC(=O)[C@@H]1CC=C[C@@H]2CCN(CCCC)C(=O)[C@@H]21,nt,nt,nt,i,i,nt
c1ccc(-c2cc3c(N4CCOCC4)ncnc3s2)cc1,?,13µM*,16%,i,?,-5%
S=C(NCCSCc1ccc(Cl)c(Cl)c1)Nc1ccccc1,?,26µM*,-36%,i,i,-1%
COc1cccc(C(=O)NCCS(=O)(=O)NCCCc2ccccc2)c1,-3%,-5%,-2%,i,16µM*,-1%
COC(=O)C1=CN(c2ccc(F)cc2)C(N)=C(C#N)C1c1ccc(-c2ccccc2)cc1 (centres undefined),nt,nt,nt,?,16µM*,nt
Cc1ccccc1-c1noc(N)c1C#N,5.2µM*,16µM*,-23%,i,?,0%
CCN(c1ccccc1)S(=O)(=O)c1ccc(Cl)c(NC(=O)CSc2n[nH]c(N)n2)c1,-49%,-8%,3%,i,i,-5%
CSc1nc2sc3c(c2c(=O)n1-c1ccc(F)c(Cl)c1)CCN(C(C)=O)C3,nt,nt,-30%,i,i,nt
CCOc1ccc2c(c1)nc(SCC(=O)c1cccs1)n2C,-2%,12%,?,i,?,-2%
Cc1nc(C(F)(F)F)c(C(=O)N/N=C(\N)c2ccccn2)s1,7.3µM*,?,-7%,?,?,0%
CCOC(=O)N1CCN(CCC(=O)c2ccc(Cl)cc2)CC1,?,?,?,21µM*,?,-9%
COc1cc(Cl)c(C)cc1NC(=O)CC(c1ccc(F)cc1)N1Cc2ccccc2C1=O (centres undefined),nt,nt,-9%,nt,nt,nt
CSc1nc(-c2ccc(F)cc2)cc(=O)[nH]1,9.2µM*,0%,-21%,i,i,0%
N#Cc1ccccc1Cn1c(=O)n(CCCCC(=O)NCc2ccc3c(c2)OCO3)c(=O)c2ccccc21,nt,nt,9%,i,i,nt
O=S1(=O)CCC(NC(=S)Nc2ccccc2)C1 (centres undefined),4.1µM*,1%,0%,i,i,-3%
CCN(CC)CCCNC(=O)c1cc2nc(-c3ccccc3)cc(C(F)(F)F)n2n1,-8%,1µM*,5%,i,i,-3%
CC1Cc2ccccc2N1S(=O)(=O)c1ccc2c(c1)n(C)c(=O)c(=O)n2C (centres undefined),1%,16%,-49%,i,16µM*,0%
Cc1nc(N)ncc1-c1ccc2c(c1)OCO2,-9%,-10%,5%,?,12µM*,-2%
O=C(O)c1ccc(Nc2c3ccccc3nc3ccccc23)cc1,?,21µM*,-25%,i,i,-8%
SMILES,SW480 rerep,MCF10A rereplic,RGS4 inhibitor,KB-3-1 cytotox,KB-V1 MDR tox,TSG101-PTAP inh
CCc1ccccc1NC(=O)N1CC(CC)Oc2ccc(Cl)cc21 (centres undefined),nt,nt,-7%,nt,nt,nt
COc1cccc(/C=N/NC(=O)c2nnn(-c3nonc3N)c2C(C)C)c1OCc1ccc(F)cc1,?,21µM*,31%,i,i,-5%
Cn1nc(C(=O)NC2CCCC2)c2ccccc2c1=O,-13%,3%,33%,i,i,-3%
COCCCNC(=O)C(C#N)c1nc2ccccc2nc1N1CCN(Cc2ccccc2)CC1 (centres undefined),5%,?,2%,i,i,-9%
O=C(NCc1ccccc1)[C@]1(C(F)(F)F)C[C@H](CCC2CCCCC2)CCCO1,nt,nt,-13%,nt,nt,nt
CC(=O)Nc1ccc(NC(=O)c2ccccc2N(Cc2ccccc2)S(C)(=O)=O)cc1,?,?,0%,i,i,2%
CCOC(=O)Nc1ccc(S(=O)(=O)N2CCC(C)CC2)cc1,-5%,?,-2%,i,21µM*,0%
N#C/C(=C\c1ccc(F)cc1)C(=O)Nc1ccccn1,4.1µM*,5%,24%[56.9 µM],i,i,-2%
Cc1ccc(-n2c(SCC(=O)N3CCCc4ccccc43)nnc2-c2cccnc2)c(C)c1,-9%,4%,16%,i,?,-3%
CC1=C(C#N)C(c2ccc(O)cc2)C2=C(CCCC2=O)N1 (centres undefined),-5%,0%,21%,i,i,-6%
O=C(Nc1ccccc1F)C(=Cc1sc(N2CCOCC2)nc1-c1ccccc1)C(=O)Nc1ccccc1F,?,3.3µM*,-3%,i,i,?
CN(C)c1ccc(NS(=O)(=O)c2cc(Cl)ccc2Cl)cc1,?,?,6%,?,?,1%
CCOC(=O)c1c(C)c(C(=O)Nc2cc(F)ccc2F)c(C)n1C,23µM*,10µM*,-3%,10µM*,2.6µM*,3%
O=C1c2ccccc2N[C@@H]2C=CC[C@@H]2N1O,26µM*,-3%,15%,i,i,0%
CCN(Cc1ccccc1)C(=O)C1CCN(Cc2ccc(OC)c(OC)c2OC)CC1,-4%,-1%,9%,i,8.2µM*,-4%
CCOC(=O)C1(Cc2ccc(Cl)cc2)CCN(C(=O)CCc2cnccn2)CC1,5%,-4%,9%,?,?,-9%
CCOC(=O)c1ccc(S(=O)(=O)N2CCN(CCC#N)CC2)cc1,-2%,18%,-6%,i,i,-1%
COc1ccc(NC(=O)CSc2c(C(C)C)cnc3c2c(=O)n(C)c(=O)n3C)c(OC)c1,nt,nt,-29%,nt,nt,nt
COc1ccc(C(=O)Nc2sc(C(=O)N(C)C)c(C)c2C#N)cc1[N+](=O)[O-],?,-62%,12%,?,18µM*,0%
